These results are taken from PubChem BioAssay (Tox21).

The nature of assay [1]: qHTS assay to identify small molecule antagonists of the glucocorticoid receptor (GR) signaling pathway - cell viability counter screen (AID 720693). Note: nearly all actives have a fitted effect of over 55% in size. Note: potency is the fitted concentration of half-maximal effect. On the technique in general: qHTS replaces the single test concentration by a dilution series.
Assay [2] in a line: qHTS assay for identifying genotoxic compounds that show differential cytotoxicity against isogenic chicken DT40 cell lines with known DNA damage response pathways - wild type cell line (AID 743012). Note: nearly all actives have a fitted effect of over 60% in size. Note: potency is the fitted concentration of half-maximal effect. In a few lines:
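Cytotoxicity in repair-proficient parental chicken DT40 cells serves as the comparator for Rad54/Ku70- and Rev3-deficient lines. Cells were exposed to compounds for 40 h at 37 C/5% CO2, and ATP-based luminescence (CellTiter-Glo) measured viability.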

Assay [3] in a line: qHTS assay for identifying genotoxic compounds that show differential cytotoxicity against isogenic chicken DT40 cell lines with known DNA damage response pathways - Rev3 mutant cell line (AID 743014). Note: nearly all actives have a fitted effect of over 55% in size. Note: potency is the fitted concentration of half-maximal effect.
Assay [4] can be described thus: qHTS assay for identifying genotoxic compounds that show differential cytotoxicity against isogenic chicken DT40 cell lines with known DNA damage response pathways - Rad54/Ku70 mutant cell line (AID 743015). Note: nearly all actives have a fitted effect of over 60% in size. Note: potency is the fitted concentration of half-maximal effect.
Assay [5] is described as follows: qHTS assay to identify small molecule antagonists of the androgen receptor (AR) signaling pathway - cell viability counter screen (AID 743033; note: nearly all actives have a fitted effect of over 45% in size; note: potency is the fitted concentration of half-maximal effect).
Assay [6] in a line: qHTS assay to identify small molecule antagonists of the thyroid receptor (TR) signaling pathway - cell viability counter screen (AID 743064). Note: nearly all actives have a fitted effect of over 50% in size. Note: potency is the fitted concentration of half-maximal effect. An outline of the steps: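 Fluorescence from CellTiter-Fluor, added after 23.5 h exposure at 37 °C, reported viability of GH3.TRE-Luc cells co-treated with compound and 1 nM T3. Measured in the same wells as the luciferase TR readout.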

The nature of assay [7]: qHTS assay to identify small molecule antagonists of the estrogen receptor alpha (ER-alpha) signaling pathway - cell viability counter screen (AID 743074; calls by dose curve; note: nearly all actives have a fitted effect of over 45% in size; note: potency is the fitted concentration of half-maximal effect).
Assay [8] in a line: qHTS assay to identify small molecule antagonists of the estrogen receptor alpha (ER-alpha) signaling pathway using the BG1 cell line - cell viability counter screen (AID 743081).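 Note: compound given together with 17beta-estradiol as the ER stimulus; nearly all actives have a fitted effect of over 45% in size.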 Note: potency is the fitted concentration of half-maximal effect.
Another assay addresses Aromatase (Homo sapiens) (UniProt P11511). Description: qHTS assay to identify aromatase inhibitors (AID 743083). Note: nearly all actives have a fitted effect of over 55% in size. Note: potency is the fitted concentration of half-maximal effect.
Assay [9] can be described thus: qHTS assay to identify small molecule antagonists of the thyroid receptor (TR) signaling pathway (AID 743065). Note: nearly all actives have a fitted effect of over 55% in size. Note: potency is the fitted concentration of half-maximal effect. An outline of the steps: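 GH3.TRE-Luc rat pituitary cells carrying two TR response elements driving luciferase were plated for 4 h, given compound plus 1 nM T3 (final), and incubated 23.5 h at 37 C. ONE-Glo luminescence measured reporter inhibition; CellTiter-Fluor fluorescence tracked cytotoxicity.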

Assay [10] deals with thyroid hormone receptor (rat, GH3 cells). Put plainly: qHTS assay to identify small molecule agonists of the thyroid receptor (TR) signaling pathway (AID 743066; calls by dose curve).
The target in assay [11] is Estrogen receptor (Homo sapiens) (UniProt P03372). Put plainly: qHTS assay to identify small molecule agonists of the estrogen receptor alpha (ER-alpha) signaling pathway (AID 743075; calls by dose curve).
Assay [12] shares this target. Put plainly: qHTS assay to identify small molecule agonists of the estrogen receptor alpha (ER-alpha) signaling pathway using the BG1 cell line (AID 743079). Note: nearly all actives have a fitted effect of over 20% in size.
A short description of assay [13]: qHTS assay to identify small molecule antagonists of the estrogen receptor alpha (ER-alpha) signaling pathway using the BG1 cell line (AID 743080; calls by dose curve;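 note: BG1 cells stimulated with 17beta-estradiol alongside compound; nearly all actives have a fitted effect of over 25% in size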; note: potency is the fitted concentration of half-maximal effect). An outline of the steps: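 BG1-Luc-4E2 cells (endogenous full-length ER-alpha, stable 4×ERE-luciferase) were starved 5 days in phenol-red-free medium with 10% charcoal-stripped FBS, plated 24 h, then given compound plus 17beta-estradiol for 21.5 h at 37 C; ONE-Glo luminescence read after 30 min.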

Assay [14] concerns the target Androgen receptor (Homo sapiens) (UniProt P10275). Description: qHTS assay to identify small molecule antagonists of the androgen receptor (AR) signaling pathway (AID 743035; active = well fitted inhibition curve with a large enough effect in the signal ratio in the repeat runs, not every such curve was filed as active; the % refers to the signal ratio). An outline of the steps: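 Steps: seed AR-UAS-bla GripTite HEK293 cells, incubate 4 h at 37C; pin in test compound, then add agonist R1881; incubate 16 h at 37C; add LiveBLAzer B/G FRET substrate, 2 h at room temperature; read fluorescence.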

The target is the same in assay [15]. Put plainly: qHTS assay to identify small molecule agonists of the androgen receptor (AR) signaling pathway (AID 743036; active = well fitted activation curve with a large enough effect in the signal ratio in the repeat runs, with a control signal flat, not every such curve was filed as active; the % refers to the signal ratio). An outline of the steps: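 Fluorescence from a beta-lactamase FRET substrate served as read-out in AR-UAS-bla GripTite HEK293 cells. Cells were treated with DMSO-dissolved compounds for 16 h at 37C, then with LiveBLAzer B/G substrate for 2 h at room temperature.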

The target is the same in assay [16]. Put plainly: qHTS assay to identify small molecule agonists of the androgen receptor (AR) signaling pathway using the MDA cell line (AID 743040; note: nearly all actives have a fitted effect of over 20% in size). In a few lines: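 Agonist activity is measured as luciferase luminescence in human MDA-kb2 cells whose MMTV reporter responds to both AR and GR. Compounds in DMSO incubate 16 h at 37C, 0% CO2, and ONE-Glo is read after 30 min.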

Assay [17] is described as follows: qHTS assay to identify small molecule antagonists of the androgen receptor (AR) signaling pathway using the MDA cell line - cell viability counter screen (AID 743041; note: nearly all actives have a fitted effect of over 45% in size; note: potency is the fitted concentration of half-maximal effect). An outline of the steps:
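qHTS viability read-out; MDA-kb2 AR-luc; R1881-stimulated; 16 h exposure at 37C, 0% CO2; CellTiter-Fluor, 30 min; fluorescence intensity.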

Assay [18] deals with Androgen receptor (Homo sapiens) (UniProt P10275). Description: qHTS assay to identify small molecule antagonists of the androgen receptor (AR) signaling pathway using the MDA cell line (AID 743042; note: nearly all actives have a fitted effect of over 55% in size). In a few lines:
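MDA-kb2 cells (human breast carcinoma, stably carrying an MMTV-luciferase reporter responsive to AR and GR) were plated at 3,000 cells/well and preincubated 5 hr at 37C, then given compound plus R1881 agonist for 16 h. ONE-Glo luminescence was read.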

For assay [19], the target named is Estrogen receptor (Homo sapiens) (UniProt P03372). Description: qHTS assay to identify small molecule antagonists of the estrogen receptor alpha (ER-alpha) signaling pathway (AID 743069; active = well fitted curve in the direction sought with a large enough effect in the signal ratio in the repeat runs, not every such curve was filed as active; the % refers to the signal ratio; note: potency is the fitted concentration of half-maximal effect). An outline of the steps:
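Screening used a UAS-driven beta-lactamase reporter integrated into HEK293 cells expressing ER-alpha, stimulated with 17beta-estradiol alongside test compounds over 18 hr at 37C; signal came from LiveBLAzer B/G FRET fluorescence.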

Values joined by “and” are separate entries in the source; they are usually repeats but may differ in a detail not shown here. Equal entries are not always repeated. Inconclusive results are not listed. Some structures have more than one record in an assay (separate samples or runs), and their calls can disagree. Active and inactive are the calls of the source. Unless noted, calls come from the whole dose curve; as a rule, active = well fitted curve in the direction sought with a large enough effect in the repeat runs; inconclusive = weak or mixed curves; inactive = no such curve, though single readings can be large; an effect the other way counts as inactive or inconclusive.

Chain of Aromatase (Homo sapiens) (P11511 whole entry, looked up): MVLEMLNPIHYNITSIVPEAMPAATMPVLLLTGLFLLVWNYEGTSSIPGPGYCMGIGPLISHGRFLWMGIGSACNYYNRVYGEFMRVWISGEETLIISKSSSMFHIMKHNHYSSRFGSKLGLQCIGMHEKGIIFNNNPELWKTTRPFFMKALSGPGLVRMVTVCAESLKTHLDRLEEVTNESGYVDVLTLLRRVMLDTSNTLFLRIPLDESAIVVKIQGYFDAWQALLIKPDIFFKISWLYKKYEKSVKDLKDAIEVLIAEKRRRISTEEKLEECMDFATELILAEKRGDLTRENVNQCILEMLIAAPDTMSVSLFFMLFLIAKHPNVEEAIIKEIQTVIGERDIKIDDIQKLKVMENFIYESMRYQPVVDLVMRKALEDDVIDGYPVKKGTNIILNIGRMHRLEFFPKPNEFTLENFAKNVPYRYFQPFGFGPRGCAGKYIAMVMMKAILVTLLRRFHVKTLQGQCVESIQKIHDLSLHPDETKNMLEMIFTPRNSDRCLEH
Chain of Estrogen receptor (Homo sapiens) (P03372 whole entry, looked up): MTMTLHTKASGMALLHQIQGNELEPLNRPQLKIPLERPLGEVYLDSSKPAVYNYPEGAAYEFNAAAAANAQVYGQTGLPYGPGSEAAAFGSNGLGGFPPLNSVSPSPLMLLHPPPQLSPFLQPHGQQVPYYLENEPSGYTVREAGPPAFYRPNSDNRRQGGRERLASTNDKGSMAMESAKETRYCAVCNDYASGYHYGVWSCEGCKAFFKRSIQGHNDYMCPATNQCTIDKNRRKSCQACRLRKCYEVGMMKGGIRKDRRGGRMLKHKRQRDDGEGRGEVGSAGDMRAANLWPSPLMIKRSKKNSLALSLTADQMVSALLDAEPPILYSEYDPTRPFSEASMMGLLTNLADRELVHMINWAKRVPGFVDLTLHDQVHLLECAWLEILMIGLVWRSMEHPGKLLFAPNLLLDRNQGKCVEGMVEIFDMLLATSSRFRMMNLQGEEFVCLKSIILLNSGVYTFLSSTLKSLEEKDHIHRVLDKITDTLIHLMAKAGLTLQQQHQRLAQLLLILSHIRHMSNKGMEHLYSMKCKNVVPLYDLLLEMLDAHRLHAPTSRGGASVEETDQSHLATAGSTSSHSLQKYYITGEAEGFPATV
Chain of Androgen receptor (Homo sapiens) (P10275 whole entry, looked up): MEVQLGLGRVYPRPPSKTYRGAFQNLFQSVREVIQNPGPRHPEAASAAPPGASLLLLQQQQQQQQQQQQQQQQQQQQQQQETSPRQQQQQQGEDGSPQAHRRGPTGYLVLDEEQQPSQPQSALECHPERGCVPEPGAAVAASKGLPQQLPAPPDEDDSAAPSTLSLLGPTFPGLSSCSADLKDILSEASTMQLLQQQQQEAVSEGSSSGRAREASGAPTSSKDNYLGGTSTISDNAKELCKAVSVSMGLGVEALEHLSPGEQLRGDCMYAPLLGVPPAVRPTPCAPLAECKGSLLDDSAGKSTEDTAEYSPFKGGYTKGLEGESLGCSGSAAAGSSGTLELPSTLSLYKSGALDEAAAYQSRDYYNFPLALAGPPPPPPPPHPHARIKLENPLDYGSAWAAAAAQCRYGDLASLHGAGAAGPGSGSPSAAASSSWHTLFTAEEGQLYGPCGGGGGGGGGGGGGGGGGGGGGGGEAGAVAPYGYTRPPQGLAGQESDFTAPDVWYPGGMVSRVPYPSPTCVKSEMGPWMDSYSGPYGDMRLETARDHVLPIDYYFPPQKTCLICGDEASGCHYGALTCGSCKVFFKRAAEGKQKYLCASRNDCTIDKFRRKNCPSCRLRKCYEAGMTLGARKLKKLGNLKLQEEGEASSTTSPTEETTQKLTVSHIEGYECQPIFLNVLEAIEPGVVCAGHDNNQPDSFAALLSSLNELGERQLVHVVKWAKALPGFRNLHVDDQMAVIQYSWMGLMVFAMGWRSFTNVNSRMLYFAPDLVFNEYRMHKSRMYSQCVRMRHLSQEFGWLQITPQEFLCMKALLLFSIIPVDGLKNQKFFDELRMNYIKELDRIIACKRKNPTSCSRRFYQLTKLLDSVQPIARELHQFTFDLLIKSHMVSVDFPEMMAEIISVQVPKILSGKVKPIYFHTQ

For the compound `CN(C)C(=S)S`, the Potency result in assay [1], in assay [7] and in assay [8] was “inactive” each time. Besides, the Potency in [2] is 1.36 µM (active) and 1.37 µM (active); in [3] it was 1.21 µM (active) and 1.72 µM (active); in assay [4] it was 1.36 µM (active) and 2.17 µM (active); in assay [5], 15.8 µM (active) and 1.54 µM (active) and 9.77 µM (active); in assay [6], “inactive and 27.1 µM (active) and 2.73 µM (active)”; with Aromatase (Homo sapiens) it was 8.81 µM (active) and 607 nM (active) and 1.72 µM (active).

As for `O=C/C(Cl)=C(/Cl)C(=O)O`, the Potency entry in [1], in [11], in assay [12], in [13] and in assay [8] was “inactive” throughout. Besides, the Potency in [2] is 17.2 µM (active); in [3], 19.3 µM (active) and 15.4 µM (active); in [4], 21.7 µM (active); in [9], 68.6 µM (active). The compound was classed as inactive in [10].

On to `CNC(C)Cc1ccc2c(c1)OCO2` (centres undefined), for which the Potency entry in assay [1], in assay [2], in [5], in [14], in assay [15] and in assay [16] was “inactive” each time. The Potency result in assay [17], in [18], in assay [6], in [9], in assay [19] and in assay [7] was “inactive” each time. In addition, the Potency result (in [11]; in assay [12]; in assay [13]; with Aromatase (Homo sapiens)) was “inactive” throughout. Besides, the call in assay [10] was inactive.

As for `CCC[CH2][Sn]([CH2]CCC)([CH2]CCC)[O]C(=O)c1ccccc1`, the Potency was 1.55 µM (active) in assay [1]; 0.243 µM (active) in assay [2]; 0.154 µM (active) in assay [3]; 0.193 µM (active) in [4]; 0.692 µM (active) in [5]; 1.22 µM (active) in assay [6]. Moreover, the Potency in assay [19] was 9.77 µM [cytotoxic] (active); in assay [7] it was 1.74 µM (active); in assay [13], 0.344 µM (active); in assay [8], 1.72 µM (active); with Aromatase (Homo sapiens) it was 2.17 µM (active).

With `BrC(Br)C(Br)(Br)Br`, the Potency entry in assay [1], in assay [2], in assay [3], in assay [4], in [7] and in [11] was “inactive” in each case. Further, the Potency result in assay [12] and in assay [8] was “inactive” each time. Moreover, the Potency in assay [6] was 24.5 µM (active); in assay [9], 19.4 µM (active); in the assay with Aromatase (Homo sapiens), 61.5 µM (active). In [10], the result was inactive.

On to `CCCSP(=O)(OCC)SCCC`, for which the Potency is 28.3 µM (active) in assay [2] and 39.9 µM (active) in [4]. For the same compound, the Potency entry in assay [5], in [14], in assay [15], in [16], in [17] and in [9] was “inactive” throughout. In addition, the Potency entry (in assay [8]; with Aromatase (Homo sapiens)) was “inactive” in each case. The outcome in [10] was inactive.

Regarding `CC(C)(C)c1cc([N+](=O)[O-])cc(C(C)(C)C)c1O`, the Potency is 6.86 µM (active) in assay [2]; 10.9 µM (active) in assay [3]; 7.7 µM (active) in [4]; 5.49 µM (active) in assay [5]; 12.2 µM (active) in assay [17]; 12.2 µM (active) in assay [6]. Further, the figures for the Potency (in assay [9]; with Aromatase (Homo sapiens)) were 6.86 µM (active) and 17.2 µM (active), respectively. Besides, in assay [10], the result was inactive.

As to `CC(=O)[O-].CC(=O)[O-].O.O.[Cd+2]`, the Potency in [2] is 67.6 µM (active); in assay [3] it was 67.6 µM (active); in [4], 60.3 µM (active); in assay [5], 24.2 µM (active); in assay [6] it was 24 µM (active); in assay [7] it was 43 µM (active). In addition, the Potency entry in [17] and in assay [8] was “inactive” throughout. Besides, the result in assay [10] was inactive.

As for `CCOCCOC(C)=O`, the Potency entry in [3], in assay [4], in [5], in [9], in [19] and in assay [11] was “inactive” in each case. For the same compound, the Potency entry (in [12]; in assay [13]; in the assay with Aromatase (Homo sapiens)) was “inactive” throughout. In assay [10], the compound was classed as inactive.

Consider `COc1ccc(N)cc1N`, for which the Potency in [2] was 11.7 µM (active); in assay [3], 3.98 µM (active) and 5.87 µM (active); in [4], 9.99 µM (active) and 7.38 µM (active); in assay [5] it was 16 µM (active) and 18.7 µM (active); in assay [6], 37 µM (active); in the assay with Aromatase (Homo sapiens) it was 12.6 µM (active) and 33 µM (active). Besides, the call in assay [10] was inactive. Moreover, the Potency result in assay [8] was “inactive”.

For `C=CC(=O)OCCCCOC(=O)C=C`, the Potency in assay [2] is 27.3 µM (active); in [3], 27.3 µM (active); in assay [4] it was 27.3 µM (active); in [6] it was 17.2 µM (active); in the assay with Aromatase (Homo sapiens) it was 43.3 µM (active). Further, the Potency result in assay [7], in assay [11] and in assay [12] was “inactive” in each case.

As to `CCCCCCCCCCCCCCC(Br)C(=O)O` (centres undefined), the Potency was 24.3 µM (active) in assay [3] and 43.3 µM (active) in assay [6]. Also, the Potency result (in assay [5]; in [17]; in [7]; in assay [12]; in [8]; with Aromatase (Homo sapiens)) was “inactive” throughout. For the same compound, in [10], the call was inactive.

For the compound `Oc1ccc2ccc3cccc4ccc1c2c34`, the Potency in [2] was 30.6 µM (active); in [3], 48.6 µM (active); in assay [4] it was 30.6 µM (active). Besides, the Potency result in [5], in [7] and in assay [8] was “inactive” each time.
